Source: the supplement of paper PMC11732987, “Enantioselective OTUD7B fragment discovery through chemoproteomics screening and high-throughput optimisation” (Communications Chemistry, 2025)

Tests used:
Experiment in all cases: log2 ratio of Biotin-Ahx-Ub-VS probe labelling (fragment/DMSO); higher = less target engagement (more negative = stronger competition), active = hit call of the paper (q ≤ 0.05, log2 ratio ≤ -1)
Conditions in all cases: compound concentration: 200 uM; treatment time: 3 h
USP9X = USP9X (UniProt Q93008)
Outline: (§1)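 In triplicate, 495 µg of HEK293T lysate per sample was incubated with fragment at 200 µM or vehicle for 3 h. Biotin-Ahx-Ub-VS was then added to 0.5 µM final for 1 h, and labelled DUBs were captured with NeutrAvidin, digested with LysC and trypsin, and measured by diaPASEF LC-MS/MS. Data are average log2 fragment/vehicle ratios by unpaired t-test from global-median-normalised Spectronaut label-free quantities, restricted to proteins with ≥2 unique peptides.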

UniProt O00487 = target: UniProt O00487
Chain of UniProt O00487 (O00487 whole entry): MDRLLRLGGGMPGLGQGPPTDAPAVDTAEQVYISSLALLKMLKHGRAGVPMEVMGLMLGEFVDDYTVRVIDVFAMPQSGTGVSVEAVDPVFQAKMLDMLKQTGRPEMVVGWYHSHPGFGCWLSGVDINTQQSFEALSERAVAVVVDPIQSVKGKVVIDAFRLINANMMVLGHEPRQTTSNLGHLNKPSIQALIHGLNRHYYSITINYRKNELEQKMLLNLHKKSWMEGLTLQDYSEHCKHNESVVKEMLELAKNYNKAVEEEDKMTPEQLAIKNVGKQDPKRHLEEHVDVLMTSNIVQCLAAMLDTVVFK
Outline: as §1

UniProt O00507 = target: UniProt O00507
Chain of UniProt O00507 (O00507 whole entry): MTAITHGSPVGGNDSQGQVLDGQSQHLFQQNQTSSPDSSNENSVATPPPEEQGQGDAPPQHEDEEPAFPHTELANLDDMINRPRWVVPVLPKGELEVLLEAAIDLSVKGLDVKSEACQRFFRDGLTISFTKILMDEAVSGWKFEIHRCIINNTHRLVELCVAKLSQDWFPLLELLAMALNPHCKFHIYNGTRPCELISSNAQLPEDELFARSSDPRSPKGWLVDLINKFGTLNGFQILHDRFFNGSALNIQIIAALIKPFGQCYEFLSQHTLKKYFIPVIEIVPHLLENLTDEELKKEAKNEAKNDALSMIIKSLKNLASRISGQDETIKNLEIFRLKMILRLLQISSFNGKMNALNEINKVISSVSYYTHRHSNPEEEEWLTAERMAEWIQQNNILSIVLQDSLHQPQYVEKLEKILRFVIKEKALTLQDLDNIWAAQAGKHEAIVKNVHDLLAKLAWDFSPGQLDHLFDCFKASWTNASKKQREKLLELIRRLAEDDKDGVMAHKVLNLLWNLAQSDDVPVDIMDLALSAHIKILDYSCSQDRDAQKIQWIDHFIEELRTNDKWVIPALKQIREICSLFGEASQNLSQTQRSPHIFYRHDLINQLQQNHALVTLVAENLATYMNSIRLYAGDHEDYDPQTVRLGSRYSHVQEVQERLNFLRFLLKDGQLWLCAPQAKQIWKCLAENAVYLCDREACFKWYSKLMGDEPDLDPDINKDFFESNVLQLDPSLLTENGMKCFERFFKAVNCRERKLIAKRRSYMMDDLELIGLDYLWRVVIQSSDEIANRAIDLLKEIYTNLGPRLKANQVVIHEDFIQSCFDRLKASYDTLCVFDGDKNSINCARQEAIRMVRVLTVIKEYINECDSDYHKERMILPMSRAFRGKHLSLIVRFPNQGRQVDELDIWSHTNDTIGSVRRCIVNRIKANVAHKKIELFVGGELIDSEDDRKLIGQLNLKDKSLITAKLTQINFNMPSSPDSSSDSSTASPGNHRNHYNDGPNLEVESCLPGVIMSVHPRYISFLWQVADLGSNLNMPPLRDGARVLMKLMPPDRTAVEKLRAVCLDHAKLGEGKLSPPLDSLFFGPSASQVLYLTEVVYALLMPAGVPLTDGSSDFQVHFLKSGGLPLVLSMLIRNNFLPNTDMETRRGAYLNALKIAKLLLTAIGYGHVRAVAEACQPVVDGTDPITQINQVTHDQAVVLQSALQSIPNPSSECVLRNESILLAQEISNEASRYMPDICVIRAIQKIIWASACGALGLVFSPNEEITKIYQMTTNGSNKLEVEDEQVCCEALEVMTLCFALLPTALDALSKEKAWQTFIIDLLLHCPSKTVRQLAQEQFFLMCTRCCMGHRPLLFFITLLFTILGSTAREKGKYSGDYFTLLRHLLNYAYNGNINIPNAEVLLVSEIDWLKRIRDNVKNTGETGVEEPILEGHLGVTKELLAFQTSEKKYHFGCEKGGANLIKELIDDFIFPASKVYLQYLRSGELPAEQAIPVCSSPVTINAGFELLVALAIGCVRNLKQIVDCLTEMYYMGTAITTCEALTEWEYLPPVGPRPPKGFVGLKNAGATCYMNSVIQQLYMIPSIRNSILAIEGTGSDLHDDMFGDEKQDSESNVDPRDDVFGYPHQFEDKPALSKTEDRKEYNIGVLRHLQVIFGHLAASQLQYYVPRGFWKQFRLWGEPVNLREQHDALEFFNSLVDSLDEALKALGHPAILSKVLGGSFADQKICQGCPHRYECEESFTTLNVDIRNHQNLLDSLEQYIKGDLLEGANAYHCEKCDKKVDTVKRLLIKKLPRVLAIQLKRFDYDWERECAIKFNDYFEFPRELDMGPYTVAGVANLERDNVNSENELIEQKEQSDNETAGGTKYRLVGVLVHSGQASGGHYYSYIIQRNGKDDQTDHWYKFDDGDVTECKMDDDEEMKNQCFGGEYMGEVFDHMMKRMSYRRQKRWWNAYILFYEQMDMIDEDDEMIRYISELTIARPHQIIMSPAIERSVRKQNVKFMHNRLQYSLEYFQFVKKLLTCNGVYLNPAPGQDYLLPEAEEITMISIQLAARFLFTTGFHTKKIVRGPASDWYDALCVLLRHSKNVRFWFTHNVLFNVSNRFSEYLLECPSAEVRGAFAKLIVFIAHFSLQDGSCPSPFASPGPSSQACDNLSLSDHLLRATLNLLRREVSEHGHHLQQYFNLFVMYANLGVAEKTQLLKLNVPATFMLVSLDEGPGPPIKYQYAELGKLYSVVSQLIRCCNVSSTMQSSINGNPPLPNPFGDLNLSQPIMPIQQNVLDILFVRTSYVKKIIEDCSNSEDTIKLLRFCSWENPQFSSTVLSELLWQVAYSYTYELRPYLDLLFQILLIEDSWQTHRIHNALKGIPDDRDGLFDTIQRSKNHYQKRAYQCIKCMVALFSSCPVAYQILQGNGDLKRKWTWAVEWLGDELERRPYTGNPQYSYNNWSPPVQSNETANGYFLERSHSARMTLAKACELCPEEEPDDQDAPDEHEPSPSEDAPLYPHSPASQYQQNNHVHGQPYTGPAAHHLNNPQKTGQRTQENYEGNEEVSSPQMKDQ
Outline: as §1

UniProt P51784 = target: UniProt P51784
Chain of UniProt P51784 (P51784 whole entry): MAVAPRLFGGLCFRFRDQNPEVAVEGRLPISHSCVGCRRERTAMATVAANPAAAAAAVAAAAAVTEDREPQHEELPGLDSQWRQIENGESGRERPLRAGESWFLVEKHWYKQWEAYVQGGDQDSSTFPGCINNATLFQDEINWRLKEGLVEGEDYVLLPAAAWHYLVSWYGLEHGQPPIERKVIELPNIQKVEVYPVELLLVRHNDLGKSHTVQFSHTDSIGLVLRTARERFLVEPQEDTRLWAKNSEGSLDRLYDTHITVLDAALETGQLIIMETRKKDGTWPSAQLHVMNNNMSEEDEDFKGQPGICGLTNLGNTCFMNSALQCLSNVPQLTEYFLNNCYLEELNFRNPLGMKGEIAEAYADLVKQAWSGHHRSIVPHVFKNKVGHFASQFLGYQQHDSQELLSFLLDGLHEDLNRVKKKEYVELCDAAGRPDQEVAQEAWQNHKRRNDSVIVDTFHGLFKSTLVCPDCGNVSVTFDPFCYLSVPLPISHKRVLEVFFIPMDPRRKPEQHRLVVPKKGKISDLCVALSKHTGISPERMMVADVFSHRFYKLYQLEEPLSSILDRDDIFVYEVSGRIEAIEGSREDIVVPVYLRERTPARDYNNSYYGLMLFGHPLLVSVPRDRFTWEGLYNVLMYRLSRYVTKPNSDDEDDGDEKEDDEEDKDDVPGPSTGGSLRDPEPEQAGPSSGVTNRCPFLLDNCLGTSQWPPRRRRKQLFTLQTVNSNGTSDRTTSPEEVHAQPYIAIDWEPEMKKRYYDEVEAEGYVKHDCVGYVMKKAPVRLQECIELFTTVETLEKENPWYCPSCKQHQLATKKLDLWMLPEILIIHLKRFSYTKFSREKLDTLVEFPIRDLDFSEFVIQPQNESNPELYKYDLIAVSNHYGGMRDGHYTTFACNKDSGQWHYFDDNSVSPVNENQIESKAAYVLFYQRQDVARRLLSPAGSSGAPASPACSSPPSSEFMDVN
Outline: as §1

UniProt Q5T2D3 = target: T1, UniProt Q5T2D3
T1 sequence (whole entry): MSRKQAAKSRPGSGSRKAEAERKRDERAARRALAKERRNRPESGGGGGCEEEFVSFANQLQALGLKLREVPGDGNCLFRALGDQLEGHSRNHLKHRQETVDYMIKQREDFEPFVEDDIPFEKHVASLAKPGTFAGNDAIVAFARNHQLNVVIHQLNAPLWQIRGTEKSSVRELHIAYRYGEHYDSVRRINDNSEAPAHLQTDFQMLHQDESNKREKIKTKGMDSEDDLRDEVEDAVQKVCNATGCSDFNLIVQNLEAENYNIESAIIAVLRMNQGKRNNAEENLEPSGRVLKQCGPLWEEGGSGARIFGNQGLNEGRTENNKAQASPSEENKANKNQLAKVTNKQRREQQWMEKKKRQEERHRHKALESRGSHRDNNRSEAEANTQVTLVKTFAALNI
Outline: as §1

UniProt Q8TE49 = target: T2, UniProt Q8TE49
T2 sequence (whole entry): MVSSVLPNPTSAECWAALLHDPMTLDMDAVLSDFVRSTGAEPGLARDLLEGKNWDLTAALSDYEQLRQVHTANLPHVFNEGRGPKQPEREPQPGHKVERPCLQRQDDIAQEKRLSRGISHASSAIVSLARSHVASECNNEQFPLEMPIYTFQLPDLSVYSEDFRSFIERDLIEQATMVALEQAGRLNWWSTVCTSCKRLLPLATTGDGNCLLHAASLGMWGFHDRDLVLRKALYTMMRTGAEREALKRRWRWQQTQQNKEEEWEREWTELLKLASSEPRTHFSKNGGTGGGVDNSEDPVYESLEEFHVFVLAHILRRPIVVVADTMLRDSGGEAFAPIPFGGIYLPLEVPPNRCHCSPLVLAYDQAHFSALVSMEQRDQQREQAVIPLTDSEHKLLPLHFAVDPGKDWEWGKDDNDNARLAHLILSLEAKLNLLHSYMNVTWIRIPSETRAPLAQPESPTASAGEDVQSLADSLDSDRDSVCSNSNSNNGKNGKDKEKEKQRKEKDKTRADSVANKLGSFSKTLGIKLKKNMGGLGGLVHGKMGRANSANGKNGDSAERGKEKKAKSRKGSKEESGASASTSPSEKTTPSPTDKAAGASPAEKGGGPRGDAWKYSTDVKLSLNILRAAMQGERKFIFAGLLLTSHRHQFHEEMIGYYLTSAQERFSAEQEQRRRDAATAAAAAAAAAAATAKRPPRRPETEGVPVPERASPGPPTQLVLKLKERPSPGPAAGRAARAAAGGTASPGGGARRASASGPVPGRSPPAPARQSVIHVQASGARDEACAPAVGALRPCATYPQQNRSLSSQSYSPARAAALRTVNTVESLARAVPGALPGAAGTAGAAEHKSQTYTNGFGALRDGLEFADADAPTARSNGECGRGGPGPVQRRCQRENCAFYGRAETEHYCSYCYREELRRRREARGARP
Outline: as §1

UniProt Q9P2H5 = target: T3, UniProt Q9P2H5
T3 sequence (whole entry): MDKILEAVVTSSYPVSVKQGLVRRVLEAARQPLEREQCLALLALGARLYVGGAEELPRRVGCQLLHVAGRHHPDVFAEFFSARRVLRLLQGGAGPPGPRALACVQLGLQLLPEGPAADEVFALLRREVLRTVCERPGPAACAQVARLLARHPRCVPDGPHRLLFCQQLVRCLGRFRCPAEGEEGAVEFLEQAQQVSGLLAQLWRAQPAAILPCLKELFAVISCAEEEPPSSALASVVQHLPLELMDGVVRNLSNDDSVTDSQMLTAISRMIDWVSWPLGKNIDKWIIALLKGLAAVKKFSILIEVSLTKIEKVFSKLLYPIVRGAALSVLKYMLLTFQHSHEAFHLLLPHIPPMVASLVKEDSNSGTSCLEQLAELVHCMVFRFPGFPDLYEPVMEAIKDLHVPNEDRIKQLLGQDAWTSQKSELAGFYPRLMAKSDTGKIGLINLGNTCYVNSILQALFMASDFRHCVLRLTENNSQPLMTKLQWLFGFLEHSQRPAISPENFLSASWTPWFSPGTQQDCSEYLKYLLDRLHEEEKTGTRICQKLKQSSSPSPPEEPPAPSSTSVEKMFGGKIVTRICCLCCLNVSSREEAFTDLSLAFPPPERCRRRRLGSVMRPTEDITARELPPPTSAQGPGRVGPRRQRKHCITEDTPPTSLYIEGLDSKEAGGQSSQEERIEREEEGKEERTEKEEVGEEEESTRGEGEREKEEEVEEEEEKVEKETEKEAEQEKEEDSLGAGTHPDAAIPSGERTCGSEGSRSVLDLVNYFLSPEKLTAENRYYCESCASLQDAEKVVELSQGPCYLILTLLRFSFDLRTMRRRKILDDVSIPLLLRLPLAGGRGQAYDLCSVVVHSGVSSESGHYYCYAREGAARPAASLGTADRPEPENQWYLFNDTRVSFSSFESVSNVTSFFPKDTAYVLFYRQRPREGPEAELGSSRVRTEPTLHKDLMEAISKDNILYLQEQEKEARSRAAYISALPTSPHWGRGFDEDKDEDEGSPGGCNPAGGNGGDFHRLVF
Outline: as §1

UniProt Q9UGI0 = target: T4, UniProt Q9UGI0
T4 sequence (whole entry): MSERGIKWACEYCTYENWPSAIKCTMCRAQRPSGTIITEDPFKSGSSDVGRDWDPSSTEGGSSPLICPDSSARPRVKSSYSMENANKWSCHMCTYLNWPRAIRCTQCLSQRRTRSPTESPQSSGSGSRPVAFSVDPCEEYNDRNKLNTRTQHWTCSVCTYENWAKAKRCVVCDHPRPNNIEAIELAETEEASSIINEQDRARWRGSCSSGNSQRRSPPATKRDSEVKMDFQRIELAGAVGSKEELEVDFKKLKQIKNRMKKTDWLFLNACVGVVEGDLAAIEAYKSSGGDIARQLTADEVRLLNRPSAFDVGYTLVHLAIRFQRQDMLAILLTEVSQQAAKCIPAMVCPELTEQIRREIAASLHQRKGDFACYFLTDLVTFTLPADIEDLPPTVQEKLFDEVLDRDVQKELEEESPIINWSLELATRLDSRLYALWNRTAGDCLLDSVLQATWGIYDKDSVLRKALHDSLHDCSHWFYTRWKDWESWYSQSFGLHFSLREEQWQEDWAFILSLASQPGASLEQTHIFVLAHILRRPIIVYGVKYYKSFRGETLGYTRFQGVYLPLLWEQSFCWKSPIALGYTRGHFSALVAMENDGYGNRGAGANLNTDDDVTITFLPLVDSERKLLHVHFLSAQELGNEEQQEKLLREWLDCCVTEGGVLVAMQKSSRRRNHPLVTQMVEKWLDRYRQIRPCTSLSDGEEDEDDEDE
Outline: as §1

YOD1 = target: T5, YOD1 (UniProt Q5VVQ6)
T5 sequence (whole entry): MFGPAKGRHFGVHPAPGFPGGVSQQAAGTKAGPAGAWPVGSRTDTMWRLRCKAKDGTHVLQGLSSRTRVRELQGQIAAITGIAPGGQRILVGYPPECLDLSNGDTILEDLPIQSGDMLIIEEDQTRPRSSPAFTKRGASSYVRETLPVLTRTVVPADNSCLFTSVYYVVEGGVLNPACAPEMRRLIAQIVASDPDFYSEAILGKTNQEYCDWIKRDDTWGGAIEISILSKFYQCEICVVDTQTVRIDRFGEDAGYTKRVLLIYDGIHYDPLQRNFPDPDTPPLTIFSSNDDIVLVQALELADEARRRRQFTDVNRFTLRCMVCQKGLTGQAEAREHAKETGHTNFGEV
Outline: as §1

Measured: log2 ratio of Biotin-Ahx-Ub-VS probe labelling

CN(C)C(=O)c1ccc(CNC(=O)CCl)cc1
inactive: USP9X 0.002 | UniProt O00487 -0.101 | UniProt O00507 0.565 | UniProt P51784 0.0173 | UniProt Q5T2D3 -0.167 | UniProt Q8TE49 -0.516 | UniProt Q9P2H5 -0.0353 | UniProt Q9UGI0 -0.474 | YOD1 0.0763
